Sampled rows, rich in hits. Any-hit rate of the full collection: about 1.7%.
KCNH2 3.1 block: inhibitors of human KCNH2 3.1 potassium channel isoform | AID 720553 | 340,000 compounds, 0.95% hits | activity change, % (tested at about 1.8 µM) | U2OS KCNH2 3.1, thallium flux FluxOr; active compounds read low;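 active = maximum activity change below -70%; inconclusive = maximum activity change from -70% to -50%; inactive = maximum activity change above -50%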;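 also: thallium influx rate constant from kinetic fluorescence after stimulation buffer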
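FluxOr-based Tl+ influx in U2OS cells transduced with KCNH2 3.1 virus; rate constants normalized to DMSO controls.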
KCNH2 WT inh: inhibitors of human wildtype KCNH2 potassium channel | Q12809 | U2OS, BacMam KCNH2, thallium flux FluxOr; active compounds read low | activity change, % at 1.84 µM | 340,000 compounds, 0.37% hits;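 active = maximum activity change below -70%; inconclusive = maximum activity change between -70% and -50%; inactive = maximum activity change above -50%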
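U2OS cells were transduced with wild-type KCNH2 virus (2.03 x 10^8 / mL) for 4 h at room temperature, then cultured overnight at 37 C. Thallium flux was read with FluxOr dye. Rate constants were normalized to DMSO controls.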
pAkt inh: inhibitors of Akt phosphorylation; Neuro2A IGF-stimulated pAkt S473 HTRF, 20 min; active compounds read low; activity change, % for hits at 50 µM; 360,000 compounds, 0.32% hits; AID 651550; in the data active = activity change below about -80%; inconclusive = mostly about -51% to -80%
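Neuro2A cells (4,500/well, DMEM with 0.5% FBS) were treated with compound at a single 50 µM final concentration, stimulated with 6 nM IGF for 20 min at 37 °C, and lysed. Phospho-Akt Ser473 was read by HTRF as 665/615 ratio ×10^4.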
RXFP1 agonist: activates the human relaxin receptor RXFP1 | HEK293T-RXFP1 cAMP TR-FRET, 30 min; response scale: percent of porcine relaxin response, buffer zero | Q9HBX9 | Potency, µM (highest dose often 57.5 µM), hits mostly activators | 370,000 compounds, 0.3% hits; active = well fitted activation curve with a large enough effect; inconclusive = small, poorly fitted or top-dose-only effect; also: nearly all actives have a fitted effect of over 60% in size
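Agonist response is measured as cAMP accumulation in an RXFP1-transfected HEK293T line under PDE4 inhibition. Values are scaled between buffer-only and 29 nM porcine relaxin, and EC50s come from standard Hill equation fits.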
RXFP1 antagonist: antagonists of human relaxin receptor RXFP1; Q9HBX9; 350,000 compounds, 0.59% hits; HEK293-RXFP1, relaxin-stimulated cAMP HTRF, 30 min; active compounds read low; activity change, negative = inhibition, % at 57.5 µM;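 active = activity change of -60% or lower, but not beyond a set lower limit; inconclusive = change between -60% and -40%, or beyond the set limit; inactive = change above -40%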
Large screens that a line does not name were inactive.

C=CCn1c2ccccc2c(=O)c2cc(C#Cc3cc(OC)cc(OC)c3)ccc21	KCNH2 3.1 block -97.3 (no result: RXFP1 antagonist)
c1ccc(CN2CCN(C(c3ccccc3)c3ccccc3)CC2)cc1	RXFP1 antagonist -103.9
CCCC(=O)N1CCN(c2ccc([N+](=O)[O-])c(NC(C)c3ccccc3)c2)CC1 (stereo not drawn)	none (no result: pAkt inh)
O=c1[nH]c(SCc2n[nH]c(=S)n2-c2ccccc2)nc2sc3c(c12)CCC3	RXFP1 antagonist -67.1
Cc1sc2ncnc(OCC(=O)Nc3ccc4c(c3)OCCO4)c2c1C	none (no result: RXFP1 antagonist)
O=C1N=C(N2CCCCC2)SC1=C1CCCCC1	none (no result: pAkt inh)
COc1ccc(N2CCN(CCC(O)c3ccc4ccccc4c3)CC2)cc1 (stereo not drawn)	KCNH2 3.1 block -102.7, KCNH2 WT inh inconclusive
CCc1cc2c(CN3CCN(CCO)CC3)cc(=O)oc2cc1O	pAkt inh -105.7%
CSc1nc2sc3c(c2c(=S)[nH]1)CC(C)(C)OC3	RXFP1 agonist inconclusive
CCCCN(C(=O)c1ccc(Cl)cc1)C1CC2CCC(C1)N2C (stereo not drawn)	KCNH2 3.1 block -81.6 (no result: RXFP1 antagonist)
COc1ccccc1/C=C/c1nc(C#N)c(NCC(C)C)o1	none (no result: KCNH2 3.1 block, KCNH2 WT inh, pAkt inh)
CCNc1nc(Oc2ccc(C(=O)OCC)cc2)nc(SC)n1	pAkt inh -121.1%
Cc1cccc(C(=O)Nc2cc3c(cc2N2CCOCC2)n(C)c(=O)n3C)c1	none (no result: KCNH2 3.1 block, KCNH2 WT inh, pAkt inh)
Cc1ccccc1C(=O)N1CCC(C(N)=O)CC1	none
CCCCCCCCc1nc(SC(C)C(=O)O)n[nH]1 (stereo not drawn)	KCNH2 3.1 block -105.1
O=[N+]([O-])c1ccc(N2CCN(Cc3ccccc3)CC2)nc1	none
COc1ccc(NC(=O)CN(C)CC(=O)N2CCCCCC2)cc1	RXFP1 antagonist -89.7
Cc1ccc(C(=O)N/C(=C\c2cccs2)C(=O)NCCCN2CCOCC2)cc1	KCNH2 WT inh -117.1
CCOC(=O)N1CCN(C(=O)CSc2ccc3nnc(-c4cccnc4)n3n2)CC1	RXFP1 agonist 14µM
Cc1[nH]c2ccccc2c1C(=O)COC(=O)c1nccnc1N	RXFP1 antagonist -66.3
Cc1ccc(NC(=S)N(CCN(C)C)C(C)c2ccco2)cc1Cl (stereo not drawn)	none
CCC(=O)Nc1sc(C(=O)Nc2ccccc2F)c(C)c1C(=O)OC	none
Cc1ccccc1OCCn1cc(/C=C(\C#N)C(=O)NCc2ccco2)c2ccccc21	KCNH2 3.1 block -77.2
Nc1cc(N)nc(SCC(=O)N2CCN(S(=O)(=O)c3ccccc3)CC2)n1	KCNH2 WT inh -90
CCCC(=O)N(CCN1CCOCC1)c1nc2c(OC)ccc(C)c2s1	none
CC(C)Oc1ccc(CN2CCC(n3nccc3NC(=O)CCc3ccccc3)CC2)cc1	KCNH2 3.1 block -105.7
CCOC(=O)c1c(N)sc2c1CCSC2	none
CCCn1c(N2CCN(C(=O)/C=C/C(=O)O)CC2)nc2ccccc21	none
CCOc1ccccc1C1c2[nH]c3ccccc3c2C[C@H]2C(=O)N(C3CCN(Cc4ccccc4)CC3)CC(=O)N12 (stereo partly drawn)	KCNH2 3.1 block -102.5, KCNH2 WT inh -93.8
Cc1ccc(C(=O)ON=C2CCN(c3ccc([N+](=O)[O-])cc3)CC2)cc1	KCNH2 3.1 block -102.6, KCNH2 WT inh -109.3
CC(C)(C)NC(=O)Cn1c(SCC(=O)NC2CC2)nc2ccccc21	none
CC1Cc2ccccc2N1C(=O)CN1C(=O)NC2(CCCCC2)C1=O (stereo not drawn)	none
O=C(Nc1ccc(Br)cn1)c1coc(=O)c(Br)c1	none
Cc1ccc(S(=O)(=O)CCC(=O)N2CCN(c3ccc([N+](=O)[O-])cc3)CC2)cc1	KCNH2 3.1 block -77.2 (no result: pAkt inh)
CN1C[C@@H]2C(c3ccccc3)C3(c4ccc(C#N)cc4)CC2(C3)[C@H]1c1ccccc1 (stereo partly drawn)	KCNH2 3.1 block -111.5 (no result: RXFP1 antagonist)
Cc1ccc(N(C)S(=O)(=O)c2cccc(C(=O)NCCCN3CCCC3=O)c2)cc1	none
Cc1ccc(-c2[nH]n3c(=O)c4c(nc3c2C)CCCC4)cc1	none (no result: pAkt inh)
CCCNC(=O)OC[C@H]1O[C@H](CCO/N=C/[C@@H](OC)[C@H](C)/C=C/CC(=O)OC)C=C[C@@H]1Oc1ccc(OC)cc1	none (no result: KCNH2 3.1 block, KCNH2 WT inh, pAkt inh, RXFP1 antagonist)
Cc1sc2nc(COC(=O)c3cccc(OC(F)F)c3)[nH]c(=O)c2c1C	KCNH2 WT inh -92
O=C(C1CCN(S(=O)(=O)c2cccs2)CC1)N1CCN(c2ccccc2O)CC1	none
CC1(C)Oc2cc(N)c([N+](=O)[O-])cc2O1	none
CCOC(=O)N1CCC(=NNC(=O)c2cc3ccccc3cc2O)CC1	none
COC(=O)CN1C(c2ccc(OC)cc2)=Nc2ccc(Cl)cc2C1c1ccccc1 (stereo not drawn)	KCNH2 3.1 block -96
CC(C)(C)NC(=O)Cn1c(SCC(N)=O)nc2ccccc21	KCNH2 3.1 block -89.5
COc1ccc([C@H]2C[C@@H](O)[C@H](n3cc(C4CC4)nn3)CN2C(=O)C2CCCCC2)cc1	none (no result: RXFP1 agonist)
CN1/C(=C\C(=O)c2cccs2)Sc2ccccc21	pAkt inh -104.3%
N#Cc1c(SCC(N)=O)nc2c(c1-c1ccc(O)cc1)CCCC2	none (no result: pAkt inh)
Cc1ccc(OCC(=O)NC2CC(C)(C)NC(C)(C)C2)cc1C	RXFP1 antagonist -82.0
COc1cc(CN2CCN(S(=O)(=O)c3ccccc3)CC2)cc(OC)c1OC	none
COc1ccc(NC(=O)Cn2nnc(-c3ccccc3NC(=O)C3CC3)n2)cc1	none
C=CCCCCCCCCc1nc(SCC(=O)O)n[nH]1	none
CCOC(=O)c1c(-c2ccco2)csc1N	pAkt inh -123.6%
NC(=O)C1CCN(CC(O)COc2ccc(-c3ccccc3)cc2)CC1 (stereo not drawn)	KCNH2 3.1 block -86.0
N#CC(CCc1ccc([N+](=O)[O-])cc1)(CCc1ccc([N+](=O)[O-])cc1)C(N)=O	KCNH2 3.1 block -129.1, KCNH2 WT inh -92.9 (no result: RXFP1 agonist)
O=C(NCCN1CCOCC1)c1cc(-c2ccccc2)on1	none
COc1ccc(CN(C(C)=O)c2cccc(C)c2C)cc1	none
O=C(NN=C1CCCCCCC1)c1ccccn1	none
Cc1cc(CSc2ccccc2)ccc1NC(=O)c1ccc(CN2CCOCC2)cc1	none
Cc1nn(CCCC(=O)NCc2ccc(F)cc2)c(=O)c2nccn12	RXFP1 agonist 28.2µM
Cc1ccc(NCCCn2cnc(C(=O)Nc3ccc(C)c(C)c3)n2)cc1C	none (no result: RXFP1 agonist, RXFP1 antagonist)
O=[N+]([O-])c1cccc2nc(-c3ccccc3)c(-c3ccccc3)nc12	KCNH2 3.1 block -108.3, KCNH2 WT inh -132.2
CC(=O)Nc1ccc(Oc2ccc(S(=O)(=O)N3CCCC3)cn2)cc1	none
Cc1nc(=O)c(-c2ccccc2)c(C)n1CCO	none

Screening results (PubChem)
